# Source: the supplement of paper PMC9262897, “Low-cost anti-mycobacterial drug discovery using engineered E. coli” (Nature Communications, 2022)
# Counter-ions that a name gives are not always drawn. ± gives the standard deviation of the averaged measurements.
# System: E. coli TESEC Alr+ wild-type control
# Test: growth (OD600 after 10 h); higher = more growth (less inhibition)
# Settings: compound 0.1 mM; raw OD600 reference: median of DMSO wells 0.49, cell-free background 0.052
# Procedure: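 TESEC Mtb Alr E. coli (ΔaraC ΔtolC ΔentC Δalr ΔdadX, arabinose-inducible Mtb Alr) or the Alr+ wild-type control strain, grown in defined M9-fructose medium without D-alanine in 96-well plates with Prestwick library compounds at 0.1 mM and 1% DMSO. Low Alr induction is 0.1 µM arabinose and high induction is 10 mM arabinose.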
row,Structure (SMILES),growth
1,O=C(CCCN1CC=C(n2c(=O)[nH]c3ccccc32)CC1)c1ccc(F)cc1 [Droperidol],0.404 ± 0.025
2,CC(=O)OCC(=O)[C@@]1(OC(C)=O)[C@@H](C)C[C@H]2[C@@H]3C[C@H](F)C4=CC(=O)C=C[C@]4(C)[C@@]3(F)[C@@H](O)C[C@@]21C [Diflorasone Diacetate],0.398 ± 0.015
3,CNNCc1ccc(C(=O)NC(C)C)cc1 [Procarbazine hydrochloride],0.454 ± 0.01
4,CC(C)NCC(O)COc1ccc(CCOCC2CC2)cc1 (stereo not given) [Betaxolol hydrochloride],0.562 ± 0.028
5,COc1ccc2c(c1)c(CC(=O)O)c(C)n2C(=O)c1ccc(Cl)cc1 [Indomethacin],0.392 ± 0.0071
6,O=C(CCCN1CCN(c2ccccn2)CC1)c1ccc(F)cc1 [Azaperone],0.395 ± 0.0085
7,CCC(C)n1ncn(-c2ccc(N3CCN(c4ccc(OCC5COC(Cn6cncn6)(c6ccc(Cl)cc6Cl)O5)cc4)CC3)cc2)c1=O (stereo not given) [Itraconazole],0.44 ± 0.018
8,C=C1C[C@H]2[C@@H]3C=C(C)C4=CC(=O)CC[C@]4(C)[C@H]3CC[C@]2(C)[C@@]1(OC(C)=O)C(C)=O [Melengestrol acetate],0.205 ± 0.053
9,CC(CCc1ccccc1)NCC(O)c1ccc(O)c(C(N)=O)c1 (stereo not given) [Labetalol hydrochloride],0.467 ± 0.024
10,C#C[C@]1(O)CC[C@H]2[C@@H]3CCc4cc(O)ccc4[C@H]3CC[C@@]21C [Ethinylestradiol],0.0818 ± 0.0029
11,CC(Oc1c(Cl)cccc1Cl)C1=NCCN1 (stereo not given) [Lofexidine],0.555 ± 0.044
12,CC1(C)S[C@@H]2[C@H](NC(=O)[C@H](N)c3ccc(O)cc3)C(=O)N2[C@H]1C(=O)O [Amoxicillin],0.572 ± 0.07
13,CCCCCCCN(CC)CCCC(O)c1ccc(NS(C)(=O)=O)cc1 (stereo not given) [Ibutilide fumarate],0.55 ± 0.095
14,OC(CCN1CCCCC1)(c1ccccc1)C1CC2C=CC1C2 (stereo not given) [Biperiden hydrochloride],0.509 ± 0.062
15,COc1ccccc1N1CCN(CC(O)COc2cccc3ccccc23)CC1 (stereo not given) [Naftopidil dihydrochloride],0.0532 ± 0.0005
16,CCN(CC)CCNC(C(=O)OCCC(C)C)c1ccccc1 (stereo not given) [Camylofine chlorhydrate],0.559 ± 0.084
17,COc1cnc(NS(=O)(=O)c2ccc(N)cc2)nc1 [Sulfameter],0.516 ± 0.12
18,Cn1nnc2c(C(N)=O)ncn2c1=O [Temozolomide],0.539 ± 0.076
19,C[C@]12CC[C@H]3C(=CCc4cc(O)ccc43)[C@@H]1CCC2=O [Equilin],0.424 ± 0.0094
20,CCN(CC)CCCC(C)Nc1c2ccc(Cl)cc2nc2ccc(OC)cc12 (stereo not given) [Quinacrine dihydrochloride hydrate],0.125 ± 0.049

row,Structure (SMILES),growth
1,Nc1nc(NC2CC2)c2ncn([C@H]3C=C[C@@H](CO)C3)c2n1 [Abacavir Sulfate],0.612 ± 0.095
2,COc1cccc2c1C(=O)c1c(O)c3c(c(O)c1C2=O)C[C@@](O)(C(=O)CO)C[C@@H]3O[C@H]1C[C@H](N)[C@H](O)[C@H](C)O1 [Doxorubicin hydrochloride],0.05757 ± 0.00055
3,Nc1nc(O)c2ncn(CCC(CO)CO)c2n1 [Penciclovir],0.455 ± 0.03
4,COc1cc(C(=O)NCc2ccc(OCCN(C)C)cc2)cc(OC)c1OC [Trimethobenzamide hydrochloride],0.464 ± 0.066
5,Nc1ccc(C(=O)O)c(O)c1 [4-aminosalicylic acid],0.545 ± 0.044
6,CCN(CC)CCOC(=O)c1ccc(N)cc1 [Procaine hydrochloride],0.52 ± 0.05
7,CCCCNc1c(C(=O)OCC)c(C)nc2c1cnn2CC [Tracazolate hydrochloride],0.335 ± 0.024
8,CCCOc1ccc(C(=O)OCCN(CC)CC)cc1N [Proparacaine hydrochloride],0.469 ± 0.043
9,N=C(N)NCc1cccc(I)c1 [Iobenguane sulfate],0.488 ± 0.019
10,O=C(O)c1cn(C2CC2)c2cc(N3CCNCC3)c(F)cc2c1=O [Ciprofloxacin hydrochloride monohydrate],0.0505 ± 0.0005
11,CCN1CCCC1CNC(=O)c1cc(S(N)(=O)=O)ccc1OC (stereo not given) [Sulpiride],0.525 ± 0.011
12,CCN[C@H]1C[C@H](C)S(=O)(=O)c2sc(S(N)(=O)=O)cc21 [Dorzolamide hydrochloride],0.47 ± 0.0087
13,O=C1c2c(O)cccc2Cc2cccc(O)c21 [Anthralin],0.339 ± 0.015
14,COc1ccc2c(c1)N(C[C@H](C)CN(C)C)c1ccccc1S2 [Methotrimeprazine maleat salt],0.477 ± 0.023
15,O=C(O)CCC(=O)Nc1ccc(S(=O)(=O)Nc2nccs2)cc1 [Succinylsulfathiazole],0.455 ± 0.037
16,CC(=O)Oc1cc(C(C)C)c(OCCN(C)C)cc1C [Moxisylyte hydrochoride],0.533 ± 0.029
17,O=C(O)Cc1ccccc1Nc1c(Cl)cccc1Cl [Diclofenac sodium],0.436 ± 0.0056
18,O=C(NCCNCC(O)COc1ccc(O)cc1)N1CCOCC1 (stereo not given) [Xamoterol hemifumarate],0.631 ± 0.0095
19,CC(c1cc2ccccc2s1)N(O)C(N)=O (stereo not given) [Zileuton],0.457 ± 0.011
20,C[C@H]1[C@H](NC(=O)/C(=N\OC(C)(C)C(=O)O)c2csc(N)n2)C(=O)N1S(=O)(=O)O [Aztreonam],0.385 ± 0.016
